This note sets out measurements from PubChem BioAssay (NCATS).

Records with an inconclusive call do not appear. A call without a number means that no potency is given here. Calls of active or inactive are those of the source. Calls follow the shape of the dose curve; as a rule, active = well fitted inhibition curve with a large enough effect; inconclusive = small, poorly fitted or top-dose-only effect; inactive = flat fitted curve, though single readings scatter.
Potency is read from the fitted curve at half-maximal effect.

For this assay, the system named is Zika virus NS2B-NS3 protease. The assay can be described thus: Primary screen GU AMC qHTS for Zika virus inhibitors (AID 1347154). Also: nearly all actives have a fitted effect of over 70% in size. To be noted: Zika NS2B-NS3 unlinked protease, AMC fluorogenic substrate; series mostly up to 54.1 µM. The gist of the method:
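Unlinked Zika NS2B hydrophilic domain/NS3 protease domain noncovalent complex (25 nM final) in 10 mM Tris-HCl pH 8.0, 0.01% Tween 20, with AMC peptide substrate. Fluorescence (ex 340, em 450 nm) change over 15 min, room temperature; percent inhibition fitted to 4-parameter Hill equation.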
On to `Cc1ccccc1N1CCN(CCc2nnc3n2CCCC3)CC1`, for which the Potency entry is “inactive”. On to `O=C1Nc2cc(Cl)ccc2Oc2ccccc21`, for which the Potency entry is “inactive”. In the case of `CC(=O)OC[C@H]1O[C@@H](OC(C)=O)[C@H](OC(C)=O)[C@@H]1OC(C)=O`, the Potency result was “inactive”. For the compound `O=C(CCCl)NCc1ccccc1`, the Potency result is “inactive”. For `Oc1ccccc1-c1nnco1`, the Potency result is “inactive”. For `CCC[C@H](N[C@@H](C)C(=O)N1[C@H](C(=O)O)C[C@@H]2CCCC[C@@H]21)C(=O)OCC`, the Potency entry is “inactive”. With `CCOC(=O)Oc1ccc(CCNC(=O)[C@H](CCSC)NC(C)=O)cc1OC(=O)OCC`, the Potency result was “inactive”.

In the case of `CC(=O)CC/C=C(\C)CC/C=C(\C)CC/C=C(\C)CCC=C(C)C`, the Potency result is “inactive”. As to `COc1ccc2nc(SCc3ncc(C)c(OC)c3C)[nH]c2c1`, the Potency entry is “inactive”.

Take `CCC(C(=O)OCCN1CCOC(c2ccccc2)C1C)c1ccccc1` (stereo not drawn): the Potency result was “inactive”. With `CCOc1ccccc1OCC1CNCCO1` (stereo not drawn), the Potency result is “inactive”. With `COc1ccc2cc(C=O)ccc2c1`, the Potency is 31.6 µM (active). Consider `OC1(c2ccccc2)CCNCC1`, for which the Potency entry was “inactive”.

As to `C/C(=C1\CCOC(=O)S1)N(C=O)Cc1cnc(C)nc1N`, the Potency result was “inactive”.

With `COCCc1ccc(OCC2CO2)cc1` (stereo not drawn), the Potency entry is “inactive”. `Cc1cccc(N(C)C(=S)Oc2ccc3c(c2)CCC3)c1`: the Potency result was “inactive”.

In the case of `C/C(=N/NC(=O)c1ccncc1)C(=O)O`, the Potency result was “inactive”.

For `CCOC(=O)C(=O)CCCCCCl`, the Potency result is “inactive”. For `Oc1ccc(CCNCCCCCCNCCc2ccccc2)cc1O`, the Potency entry is “inactive”. As for `O=[N+]([O-])c1nccn1CO[C@@H](CO)[C@H](O)CO`, the Potency result was “inactive”. Take `CN(C)CCCOC1(Cc2ccccc2)CCCCCC1`: the Potency result was “inactive”.

`O=C(OCC(COC(=O)c1cccnc1)(COC(=O)c1cccnc1)COC(=O)c1cccnc1)c1cccnc1`: the Potency result was “inactive”. Turning to `CO[C@]1(NC(=O)CSC(F)F)C(=O)N2C(C(=O)O)=C(CSc3nnnn3CCO)CO[C@H]21`, the Potency entry is “inactive”.

As to `Nc1ccc(C(=O)N2CC3CC(CN(Cc4ccccc4)C3)C2)cc1`, the Potency result is “inactive”. Then `Nc1nc2ccccc2n1Cc1ccc(F)cc1`, with “inactive”; and `CCOC(=O)c1cc(=O)c2c(OCC(COc3cccc4oc(C(=O)OCC)cc(=O)c34)OC(=O)[C@@H](N)CCCCN)cccc2o1`, with “inactive”. For `Cc1c(F)cc2c(=O)c(C(=O)O)cn3c2c1CCC3C` (stereo not drawn), the Potency entry was “inactive”.

With `CC(NN)c1ccccc1` (stereo not drawn), the Potency entry is “inactive”. `CC(=O)N(CC(O)CO)c1c(I)c(C(=O)NCCO)c(I)c(C(=O)NCC(O)CO)c1I` (stereo not drawn): the Potency entry is “inactive”.

For the compound `Cc1ccc2c(Cl)cc(Cl)c(O)c2n1`, the Potency entry is “inactive”. Under `CN(C(=O)C(Cl)Cl)c1ccc(OC(=O)c2ccco2)cc1` stands “inactive”; under `O=C(O)Cn1c(=O)n(Cc2ccc(Br)cc2F)c(=O)c2ccc(Cl)cc21`, “inactive”.

In the case of `O=C(O)c1ccccc1S`, the Potency result is “inactive”.

As to `CCCCCOc1ccccc1/C(=C\SC)n1ccnc1`, the Potency entry was “inactive”.

For `O=C(O)c1[nH]n(-c2ccc(S(=O)(=O)O)cc2)c(=O)c1N=Nc1ccc(S(=O)(=O)O)cc1`, the Potency entry was “inactive”.

Take `CC(=O)c1ccc(O)c(C(N)=O)c1`: the Potency result is “inactive”. As for `CCOC(=O)C(=O)CCc1ccccc1`, the Potency entry was “inactive”. Under `CN1CCC(=C2c3ccccc3CCc3cccnc32)CC1` stands “inactive”.
